Structures are written as SMILES. Values joined by “and” are separate entries in the source; they are usually repeats but may differ in a detail not shown here. Equal values may be shown once. Records with an inconclusive call do not appear. Active and inactive are the calls of the source. Unless noted, the call rests on the fitted dose curve; in most records, active means well fitted curve in the direction sought with a large enough effect; inconclusive means small, poorly fitted or top-dose-only effect, or another doubt; inactive means no such curve, though single readings can be large; an effect the other way counts as inactive or inconclusive.

The nature of assay [1]: qHTS Assay for Identifying Gametocytocidal Compounds (AID 743244). Further: potency means the concentration at half of the fitted maximal effect.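 On max response: on the % scale 0 is the no-effect control and ±100 the full control effect; actives lower the fluorescent signal which means gametocytes are killed.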 The conditions noted are these: P. falciparum 3D7 stage III-V gametocytes, alamarBlue, 72 h; max response: stronger effect = lower value. In a few lines: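 Late gametocytes (III–V), P. falciparum 3D7; 72 h drug, then 24 h alamarBlue; resazurin reduction read by fluorescence.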
The nature of assay [2]: qHTS assay to identify small molecule inhibitors of chordoma cells - UCH-2 (AID 1259356). Further: on the % scale 0 is the no-effect control and ±100 the full control effect. As to conditions: UCH-2 chordoma viability, CellTiter-Glo ATP luminescence, 48 h; series mostly up to 46.1 µM.
Assay [3] can be described thus: qHTS assay for cell viability of HEK293 cells (AID 743288). Further: on the % scale 0 is the no-effect control and ±100 the full control effect; nearly all actives have a fitted effect of over 50% in size. The conditions noted are these: ATP luminescence (CellTiter-Glo), 18 h, stronger effect = lower value. In a few lines:
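The Tox21 protocol used parental HEK293 cells treated for 18 h at 37 C with compounds delivered by pintool; ATP-coupled luminescence after 30 min at room temperature gave viability.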

The nature of assay [4]: qHTS assay for cell viability of the p53RE-bla HCT-116 cell line (AID 743292). Further: on the % scale 0 is the no-effect control and ±100 the full control effect; nearly all actives have a fitted effect of over 55% in size. As to conditions: p53RE-bla HCT-116 viability, ATP luminescence, 16 h; series mostly up to 95 µM. The gist of the method:
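Intracellular ATP of p53RE-bla HCT-116 cells measured by luciferase luminescence following 16 h compound incubation at 37 C; DMSO-only wells served as vehicle controls.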

Assay [5] can be described thus: P-glycoprotein substrates identified in KB-3-1 adenocarcinoma cell line, qHTS therapeutic library screen (AID 1346986). Further: nearly all actives have a fitted effect of over 60% in size. As to conditions: KB-3-1 parental cells viability, CellTiter-Glo, 72 h; series mostly up to 44.5 µM. The gist of the method:
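Counter-screen: cherry-picked hits retested in the KB pair and in HEK-293 pcDNA/MDR-19 cells ± tariquidar. Primary screen used 72 h CellTiter-Glo viability in KB-3-1 and KB-8-5-11.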

Assay [6] can be described thus: qHTS profiling for inhibitors of Plasmodium falciparum (3D7) proliferation (AID 743322; call rule not given here;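 further: infected erythrocytes exposed to compound for 72 h before lysis; 100% = DMSO vehicle wells and 0% = 0.29 µM artemisinin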). As to conditions: P. falciparum 3D7 proliferation; at 28.7 µM (top of the series) unless noted. The gist of the method: (§1)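 Erythrocytes infected with P. falciparum (0.3% parasitemia, 2.5% hematocrit) incubated with compounds 72 h at 37 C, 5% CO2. Lysis with saponin/Triton buffer containing SYBR Green I, overnight at room temperature in the dark; DNA fluorescence (485/535 nm) normalised to 0.29 uM artemisinin and DMSO.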

Assay [7] in a line: qHTS profiling for inhibitors of Plasmodium falciparum (DD2) proliferation (AID 743323; call rule not given here). As to conditions: lower = more inhibition; at 28.7 µM (top of the series) unless noted. The gist of the method: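 Parasite DNA quantified by SYBR Green fluorescence (ex 485, em 535 nm) after saponin/Triton lysis and overnight dark incubation. Cultures: 0.3% parasitemia, 2.5% hematocrit, 72 h, 37 C; data scaled between DMSO and 0.29 uM artemisinin.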

The nature of assay [8]: qHTS profiling of the MIPE4 collection as inhibitors of Plasmodium falciparum (3D7) proliferation (AID 743344; call rule not given here;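 further: scaled between DMSO vehicle wells and 0.29 µM artemisinin as full inhibition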). As to conditions: P. falciparum 3D7 in erythrocytes, SYBR Green DNA fluorescence, 72 h; at 28.5 µM (top of the series) unless noted. The gist of the method: as §1
Assay [9] can be described thus: qHTS profiling of the MIPE4 collection as inhibitors of Plasmodium falciparum (DD2) proliferation (AID 743345; call rule not given here). The conditions noted are these: P. falciparum Dd2 in erythrocytes, SYBR Green DNA, 72 h; at 28.5 µM (top of the series) unless noted. In a few lines:
as §1

Assay [10] can be described thus: qHTS profiling of the MIPE4 collection as inhibitors of Plasmodium falciparum (DD2) proliferation (Rep 2) (AID 743346; call rule not given here). The conditions noted are these: P. falciparum Dd2 in erythrocytes, SYBR Green DNA, 72 h; at 28.5 µM (top of the series) unless noted. In a few lines:
as §1

The nature of assay [11]: qHTS profiling of the MIPE4 collection as inhibitors of Plasmodium falciparum (HB3) proliferation (AID 743347; call rule not given here;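 further: plate controls were DMSO vehicle wells for no effect and artemisinin wells for full effect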). The conditions noted are these: P. falciparum HB3 in erythrocytes, SYBR Green DNA, 72 h; at 28.5 µM (top of the series) unless noted. The gist of the method: as §1
The nature of assay [12]: Identifying Small Molecule Inhibitors of Pancreatic Cancer Stem Cells (A2780, Spheroid) (AID 1259357).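 Further: compound exposure lasted 48 h before the ATP luminescence read; 100% = DMSO treated cells and 0% = wells without cells.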 As to conditions: Potency: A2780 spheroid viability; series mostly up to 46.1 µM. The gist of the method:
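After a 4 h attachment period, compounds were pinned into wells and cultures held 48 h under standard incubator conditions. Viability was then measured as CellTiter-Glo luminescence following 10 min at room temperature.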

The nature of assay [13]: Identifying Small Molecule Inhibitors of Pancreatic Cancer Stem Cells (SN12C, Adherent) (AID 1259358).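 Further: cell survival measured after 48 h of compound exposure.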 Further: potency means the concentration at half of the fitted maximal effect. The conditions noted are these: viability/growth inhibition; series mostly up to 46.1 µM. The gist of the method: (§2)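 Cytotoxicity read by CellTiter-Glo luminescence after 48 h compound exposure at 37C; percent activity scaled between DMSO-treated cells and cell-free wells. Spheroid formats used cells pre-formed 14 days in stem cell media on hydrogel.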

The nature of assay [14]: Identifying Small Molecule Inhibitors of Pancreatic Cancer Stem Cells (A278, Adherent) (AID 1259361).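 Further: 100% = DMSO-treated cells and 0% = cell-free media-only wells; nearly all actives have a fitted effect of over 35% in size.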 The conditions noted are these: series mostly up to 46.1 µM. The gist of the method:
as §2

The nature of assay [15]: qHTS profiling for inhibitors of Plasmodium falciparum (HB3) proliferation (AID 743324).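 Further: 100% = DMSO vehicle wells and 0% = artemisinin-treated control wells.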 The conditions noted are these: Plasmodium falciparum HB3 blood-stage proliferation; at 28.7 µM (top of the series) unless noted. In a few lines:
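P. falciparum HB3 grown in erythrocytes (0.3% parasitemia, 2.5% hematocrit final) with compound for 72 h at 37 C, 5% CO2. Parasite DNA detected by SYBR Green after saponin/triton lysis overnight; normalized to 0.29 uM artemisinin and DMSO.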

In the case of `O=CCCCC=O`, the max response in assay [1] is -1.12% (inactive). Moreover, the Potency result in [2] is “inactive”.
In the case of `Nc1nc(N)c2nc(CNc3ccc(C(=O)N[C@@H](CCC(=O)O)C(=O)O)cc3)cnc2n1`, in assay [1], the max response was 13.9% (inactive). In addition, in assay [2], the Potency result is “inactive”.
`C[C@H]1C[C@H]2[C@@H]3CCC4=CC(=O)C=C[C@]4(C)[C@@]3(F)[C@@H](O)C[C@]2(C)[C@@]1(O)C(=O)CO`: the max response in [1] was -4.91% (inactive); in [3], -14.2% (inactive). Besides, in assay [4], the call was inactive. In addition, in assay [2], the Potency entry was “inactive”.
Regarding `CCC(=O)OCC(=O)[C@@]1(OC(=O)CC)[C@H](C)C[C@H]2[C@H]3[C@H]([C@@H](O)C[C@@]21C)[C@@]1(C)C=CC(=O)C=C1C[C@H]3Cl`, the max response in assay [1] was -4.51% (inactive). In [2], the Potency entry is “inactive”.
The corresponding values for `O=C1CSC2(CCN(CCCN3c4ccccc4Sc4ccc(Cl)cc43)CC2)N1` are -3.9% (inactive) and “inactive”.
The corresponding values for `NCc1ccccc1CC(=O)N[C@@H]1C(=O)N2C(C(=O)O)=C(CSc3nnnn3CC(=O)O)CS[C@H]12` are 5.62% (inactive) and “inactive”.
For `Cc1c(C)c2c(c(C)c1O)CC[C@@](C)(CCC[C@H](C)CCC[C@H](C)CCCC(C)C)O2`, the max response in assay [1] is 1.54% (inactive) and 7.72% (inactive). Besides, the Potency entry in [2] was “inactive”.
Turning to `CCCCC(CC)COC(=O)CC(C(=O)OCC(CC)CCCC)S(=O)(=O)O` (configuration not stated), the max response in assay [1] is -7.18% (inactive) and 8.87% (inactive); in assay [3] it was -6.91% (inactive). The result in [4] was inactive. The Potency result in [2] was “inactive”.
Consider `CO[C@H]1C=CO[C@@]2(C)Oc3c(C)c(O)c4c(O)c(c5c(nc6cc(C)ccn65)c4c3C2=O)NC(=O)/C(C)=C\C=C[C@H](C)[C@H](O)[C@@H](C)[C@@H](O)[C@@H](C)[C@H](OC(C)=O)[C@@H]1C`, for which the Potency in assay [1] is 12.6 µM (active). In [2], the Potency result was “inactive”.
For `C[C@]12CCC(=O)C=C1CC[C@@H]1[C@@H]2[C@@H](O)C[C@@]2(C)[C@H]1CC[C@]2(O)C(=O)COP(=O)(O)O`, the max response in assay [1] is -12.2% (inactive). Further, the Potency entry in assay [2] is “inactive”.
The corresponding values for `OCCO[C@@H]1[C@@H](O)[C@H](O)[C@@H](CO)O[C@@H]1O` are 18.7% (inactive) and “inactive”.
The corresponding values for `CC[C@H]1OC(=O)C[C@@H](O)[C@H](C)[C@@H](O[C@@H]2O[C@H](C)[C@@H](O)[C@H](N(C)C)[C@H]2O)[C@@H](CCN2C[C@H](C)C[C@H](C)C2)C[C@@H](C)C(=O)/C=C/C(C)=C/[C@@H]1CO[C@@H]1O[C@H](C)[C@@H](O)[C@@H](OC)[C@H]1OC` are -0.81% (inactive) and “inactive”.
`CCCCCCCC/C=C\CCCCCCCC(=O)O`: the max response in assay [1] was 5.58% (inactive); in assay [3], -8.54% (inactive) and -13.9% (inactive). Besides, the molecule was called inactive in [4]. For the same molecule, in assay [2], the Potency result was “inactive”.
Regarding `CC(=O)OCC(=O)[C@@]1(O)CC[C@H]2[C@@H]3C[C@H](C)C4=CC(=O)C=C[C@]4(C)[C@H]3[C@@H](O)C[C@@]21C`, the max response in assay [1] was -1.15% (inactive). For the same molecule, in assay [2], the Potency result is “inactive”.
`O=S(=O)(O)O`: the max response in [1] was -4.98% (inactive); in assay [3], 9.97% (inactive) and -5.38% (inactive). The call in assay [4] was inactive. Further, the Potency result in assay [2] is “inactive”.
On to `CC(O)CO` (configuration not stated), for which the max response in assay [1] is 5.22% (inactive); in [3] it was 4.22% (inactive) and 2.43% (inactive). Moreover, in [4], the outcome was inactive. Further, the Potency entry in assay [2] is “inactive”.
Consider `CC(Oc1ccccc1)C(=O)N[C@@H]1C(=O)N2[C@@H]1SC(C)(C)[C@@H]2C(=O)O` (some centres not stated), for which the max response in [1] is 15.7% (inactive). For the same molecule, the Potency result in [2] was “inactive”.
On the same counts, the results for `CC1=C(/C=C/C(C)=C/C=C/C(C)=C/C=C/C=C(C)/C=C/C=C(C)/C=C/C2=C(C)CCCC2(C)C)C(C)(C)CCC1` are -12% (inactive) and “inactive”.
`CCC(CCO[C@@H]1O[C@H](CO[C@H]2OC[C@](O)(CO)[C@H]2O)[C@@H](O)[C@H](O)[C@H]1O)C(C)(C)O` (some centres not stated): the Potency result in assay [5] was “inactive”.
In the case of `CC(/C=C/C1(O)C(C)(C)CC(O)CC1(C)O)OC1OC(CO)C(O)C(O)C1O` (configuration not stated), the Potency entry in assay [5] is “inactive”.
For the molecule `C[C@@H]1CCN(C(=O)CC#N)C[C@@H]1N(C)c1ncnc2[nH]ccc12`, the max response in assay [1] is 9.63% (inactive). Moreover, the remaining parasite growth % (stronger effect = lower value) in assay [6] came out at 95.6%. The activity, percent of control in assay [7] amounted to 99.8%. This molecule gave a parasite growth, % of DMSO control in assay [8] of 84%. Also, in [9], the parasite growth remaining, % of DMSO control (lower = more inhibition) came out at 103%. The molecule further showed a parasite growth, % of control (lower = inhibition) in assay [10] of 78.4%. In assay [11], this molecule returned a growth, % of control of 96.8%. The Potency entry in assay [12] and in assay [13] was “inactive” throughout. Besides, the IC50 (viability decrease) result in assay [14] was “inactive”.
For the molecule `CNC1CCN(C(Cc2cccc(-c3ccncc3)c2)C(=O)c2sc3c(F)ccc(F)c3c2Cl)CC1` (configuration not stated), the Potency in assay [1] was 9.35 µM (active); in [13], 26.4 µM (active). The molecule further yielded a remaining parasite growth % (stronger effect = lower value) in assay [6] of 0.218%. In assay [7], the activity, percent of control came to 0.386%. Further, the remaining proliferation (% of control), lower = more inhibition in [15] is -0.323%. Further, in assay [12], the Potency entry was “inactive”.
Consider `Cc1c(-c2ccnn2C)cc(C(=O)NCc2ccc(S(C)(=O)=O)cn2)c(=O)n1-c1cccc(C(F)(F)F)c1`, for which, in [5], the Potency entry is “inactive”.
For `CCC1(Cc2ccc(N)cc2)CCC(=O)NC1=O` (configuration not stated), the max response in assay [1] was 9.55% (inactive). Besides, the remaining parasite growth % (stronger effect = lower value) in [6] worked out at 99.6% [at 57.5 µM]. Also, in assay [7], the activity, percent of control was found to be 97.2% [at 57.5 µM]. In addition, the remaining proliferation (% of control), lower = more inhibition in assay [15] turned out to be 89.8% [at 57.5 µM]. Besides, the Potency result in assay [12] and in [13] was “inactive” in each case. Further, the IC50 (viability decrease) result in [14] was “inactive”.

Source of the values: PubChem BioAssay (NCATS).
